# Measurements reported in PubChem BioAssay AID504378 (National Center for Advancing Translational Sciences (NCATS), 2011).
# Results filed as inconclusive are left out. Unmarked numbers belong to inactive results. Activity calls are given as the source filed them. Calls follow the shape of the dose curve; as a rule, active = well fitted curve in the direction sought with a large enough effect; inconclusive = small, poorly fitted or top-dose-only effect, or another doubt; inactive = no such curve, though single readings can be large or run the other way.
# Test: qHTS Assay for Compounds Blocking the Interaction Between CBF-beta and RUNX1 for the Treatment of Acute Myeloid Leukemia: SAR for Probe with Orthogonal Assay
# Conditions: ME-1 cells viability, ATPlite luminescence, 48 h; series mostly up to 82.4 µM; activity change, negative = inhibition: at the top concentration
# From the text: NIH Chemical Genomics Center [NCGC] NIH Molecular Libraries Probe Production centers Network [MLPCN] MLPCN Grant: X01MH083259-01 Assay Submitter (PI): Paul Liu NCGC Assay Overview: Core Binding Factor (CBF) abnormalities are associated with 20-25% of all acute myeloid leukemias (AML), of which 5-10% are further sub classified as acute myelomonocytic leukemia with eosinophilia, also known as M4Eo in the FAB classification scheme. This subtype of leukemia is usually associated with chromosome 16 inversion (p13:q22). Chromosome 16 inversion results in formation of the fusion oncogene CBFB-MYH11, which encodes the fusion protein CBF-beta-SMMHC. […] It has been hypothesized that the interference of CBF-beta and RUNX1 binding could have therapeutic implications for patients with CBF mediated leukemias. We developed a CBF-beta and RUNX1 binding assay in AlphaScreenTM format and optimized it for high throughput screening to search for inhibitors. The goal of this project is to screen MLPCN's compound collection (MLSMR) for identifying the inhibitors of the interaction between CBF-beta and RUNX1 proteins as research probes. If these probes work well in the animal models, the ultimate goal of this project is to development a new drug treatment for this disease. This assay can not be used to assess how apparent inhibitors interfere with protein binding, and whether inhibitors specifically bind to either protein. Disruption of this protein-protein interaction, through any mechanism, is the intended target activity. The present data set was run to confirm the activity of hits from the primary screen using an orthogonal assay technology for measuring protein-protein interaction disruption.
# NCGC Assay protocol: ME-1 suspension cells were grown in T225 flasks to 80% density under a standard cell culture condition (ATCC) using Dulbecco's Modified Eagle Medium (DMEM) + 10% fetal bovine serum, harvested in OPTI-MEM (phenol free) + 10% FBS. Seeded at 500 cells/well in 5uL medium into 1536-well white solid-bottom plates using Multidrop Combi dispenser, and incubated the plates at 37 C with 5% CO2 and 95% humidity for 2 hours prior to pinning compound. Subsequently, 23 nL/well compound solutions or DMSO controls were dispensed to the assay plates via a pintool workstation. Plates were then transferred to 37 C with 5% CO2 and 95% humidity for 48 hours, and then ATP content was measured following the addition of 4uL/well of ATPlite reagent and a 20 min incubation on a ViewLux plate reader. Keywords: MLSMR, MLPCN, NIH Roadmap, qHTS, NCGC, Core binding factor, CBF, CBF-beta, Acute myeloid leukemia
SMILES,"activity change, negative = inhibition",outcome
C[C@H](N)C(=O)Nc1ccc(Cl)cc1C(=O)c1ccc[nH]1,-17.6%,
Nc1ccc(Cl)cc1C(=O)c1ccc[nH]1,1.45%,
NCCCC[C@H](N)C(=O)Nc1ccc(Cl)cc1C(=O)c1ccc[nH]1,-3.67%,
NCCCCC(=O)Nc1ccc(Cl)cc1C(=O)c1ccc[nH]1,-42.2%,
CN(C)CC(=O)Nc1ccc(Cl)cc1C(=O)c1ccc[nH]1,-14.1%,
NC(N)=NCCC[C@H](N)C(=O)Nc1ccc(Cl)cc1C(=O)c1ccc[nH]1,7.87%,
N[C@@H](CC(=O)O)C(=O)Nc1ccc(Cl)cc1C(=O)c1ccc[nH]1,-15%,
NCC(=O)Nc1ccc(Cl)cc1C(=O)c1ccc[nH]1,,inactive
CCc1sc(N)nc1-c1ccc(OC)cc1,6.57% [at 41 µM],
O=C(c1ccc[nH]1)c1cc(Cl)ccc1NC(=O)[C@@H]1CCCN1,21.2%,
NC(=O)C[C@H](N)C(=O)Nc1ccc(Cl)cc1C(=O)c1ccc[nH]1,-25.5%,
NCCCC(=O)Nc1ccc(Cl)cc1C(=O)c1ccc[nH]1,-11%,
CC(C)[C@H](N)C(=O)Nc1ccc(Cl)cc1C(=O)c1ccc[nH]1,-7.1%,
C[C@@H](N)C(=O)Nc1ccc(Cl)cc1C(=O)c1ccc[nH]1,6.1%,
CC(=O)Nc1ccc(Cl)cc1C(=O)c1ccc[nH]1,-5.24%,
CNCc1nc(-c2ccc[nH]2)c2cc(Cl)ccc2n1,28%,
CC(C)(N)C(=O)Nc1ccc(Cl)cc1C(=O)c1ccc[nH]1,0.648%,
N[C@@H](Cc1ccccc1)C(=O)Nc1ccc(Cl)cc1C(=O)c1ccc[nH]1,3.46%,
N[C@H](Cc1ccccc1)C(=O)Nc1ccc(Cl)cc1C(=O)c1ccc[nH]1,-12.2%,
N[C@H](C(=O)Nc1ccc(Cl)cc1C(=O)c1ccc[nH]1)c1ccccc1,-6.2%,
CCC(=O)Nc1ccc(Cl)cc1C(=O)c1ccc[nH]1,1.35%,
NCCC(=O)Nc1ccc(Cl)cc1C(=O)c1ccc[nH]1,3.25%,
CNCC(=O)Nc1ccc(Cl)cc1C(=O)c1ccc[nH]1,-4.39%,
N[C@@H](CCC(=O)O)C(=O)Nc1ccc(Cl)cc1C(=O)c1ccc[nH]1,-16.9%,
N[C@@H](CO)C(=O)Nc1ccc(Cl)cc1C(=O)c1ccc[nH]1,-12.7%,
